Records with an inconclusive call do not appear. Activity calls are given as the source filed them. The call rests on the fitted dose curve; in most records, active means well fitted inhibition curve with a large enough effect; inconclusive means small, poorly fitted or top-dose-only effect; inactive means flat fitted curve, though single readings scatter.
Tests used:
[1] = Drug repurposing screens with cells derived from glioblastoma tumor samples (AID 1345199); conditions: GBM patient neurospheres viability, ATP luminescence, 48 h; further: nearly all actives have a fitted effect of over 40% in size
In short: (§1)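 Primary testing used CD133+ neurospheres from four GBM patients, seven concentrations, 48 h exposure and ATP-based viability; confirmation added three slower-growing patient lines.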

[2] = test system: astro; test: as above; conditions: viability, ATP luminescence, 48 h; series mostly up to 45.9 µM
In short: as §1

[3] = at 45.9 µM (top of the series), tumour line B
[4] = at 45.9 µM (top of the series), tumour line D
[5] = at 46 µM (top of the series), tumour line A
[6] = at 46.1 µM (top of the series), tumour line C
On the % scale 0 is the no-effect control and ±100 the full control effect.

OCCCNc1ccccc1
inactive: activity, negative = cell killing [1, 3] 1.67% | activity, negative = cell killing [1, 4] -0.692% | activity, negative = cell killing [1, 5] -52.2% | activity, negative = cell killing [1, 6] -9.32% | Potency [2]

O=C(O)CCC/C=C\C[C@@H]1[C@@H](/C=C/[C@@H](O)COc2cccc(C(F)(F)F)c2)[C@H](O)C[C@@H]1O
inactive: activity, negative = cell killing [1, 3] -0.927% | activity, negative = cell killing [1, 4] 2.71% | activity, negative = cell killing [1, 5] -17.8% | activity, negative = cell killing [1, 6] 3.43% | Potency [2]

COc1ccc(/C=C/C(=O)OCCC(C)C)cc1
inactive: activity, negative = cell killing [1, 3] 1.41% | activity, negative = cell killing [1, 4] -11.4% | activity, negative = cell killing [1, 5] 4.4% | activity, negative = cell killing [1, 6] -1.14% | Potency [2]

CCCOC(=O)c1ccccc1O
inactive: activity, negative = cell killing [1, 3] -5.91% | activity, negative = cell killing [1, 4] 2.55% | activity, negative = cell killing [1, 5] -23.3% | activity, negative = cell killing [1, 6] -5.92% | Potency [2]

NC[C@@H]1CC[C@@H](N)[C@@H](O[C@H]2[C@H](O)[C@@H](O[C@H]3O[C@H](CO)[C@@H](O)[C@H](N)[C@H]3O)[C@H](N)C[C@@H]2N)O1
inactive: activity, negative = cell killing [1, 3] 0.351% | activity, negative = cell killing [1, 4] 3.76% | activity, negative = cell killing [1, 5] -27.2% | activity, negative = cell killing [1, 6] -13% | Potency [2]

CC1(O)CCC(C(C)(C)O)CC1 (stereo not given)
inactive: activity, negative = cell killing [1, 3] -1.19% | activity, negative = cell killing [1, 4] -26.4% | activity, negative = cell killing [1, 5] -16.9% | activity, negative = cell killing [1, 6] 9.01% | Potency [2]

COC1=C(OC)C(=O)C(C/C=C(\C)CC/C=C(\C)CC/C=C(\C)CC/C=C(\C)CC/C=C(\C)CC/C=C(\C)CC/C=C(\C)CC/C=C(\C)CC/C=C(\C)CCC=C(C)C)=C(C)C1=O
inactive: activity, negative = cell killing [1, 3] 2.27% | activity, negative = cell killing [1, 4] -1.65% | activity, negative = cell killing [1, 5] -4.78% | activity, negative = cell killing [1, 6] 7.72% | Potency [2]

Source: PubChem BioAssay (NCATS)
